# In all, about 2,900 compounds were measured (“IRF Lucia reporter activity, fold change vs agonist alone”: median about 0.9, highest 2% from about 2.8 on). The sample holds the highest values, similar compounds and a random draw of the others, so the mix is not that of the screen.
# Tests used:
# RAW-Dual [1] = assay: IRF Lucia reporter activity, fold change vs agonist alone; cytotoxicity flag (confluency mask): cytotoxic (confluency <70% of control); higher = enhanced IRF activity
# Procedure, shortened: (§1)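 After 50 nL of library stock was delivered by pin tool to RAW-Dual macrophages (50,000 cells/well, DMEM, 384-well plates), a PRR agonist was added 1 h later and the plates were kept at 37 °C, 5% CO2. Twenty hours later, IRF was read from supernatant by QuantiLuc luminescence and NF-κB by QuantiBlue absorbance at 620 nm. Reporter activity is stated as fold change over agonist-alone wells. Wells with IncuCyte confluency under 70% of agonist controls in both mask sets were counted as cytotoxic.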
# RAW-Dual [2] = assay: IRF Lucia reporter activity, fold change vs agonist alone; cytotoxicity flag (confluency mask): not cytotoxic; higher = enhanced IRF activity
# Procedure, shortened: as §1
# RAW-Dual [3] = assay: IRF Lucia reporter activity, fold change vs agonist alone; higher = enhanced IRF activity; settings: agonist: MPLA (TLR4) […]
# Procedure, shortened: as §1
# [4] = agonist: 3'3'-cGAMP (STING) 10 ug/mL
# [5] = library stock concentration (final ~1000-fold dilution): 10 mM, cytotoxicity flag (confluency mask): not cytotoxic
structure (smiles),measurement,setting,value
CCOC(=O)C1=C(COCCN)NC(C)=C(C(=O)OC)C1c1ccccc1Cl.O=S(=O)(O)c1ccccc1 (configuration not stated) (library stock concentration (final ~1000-fold dilution): 10 mM),IRF Lucia reporter activity,RAW-Dual [1]; [4],1.02
same,IRF Lucia reporter activity,RAW-Dual [1]; agonist: LPS (TLR4) 0.1 ug/mL,3.19
CCOC(=O)C1=C(C)NC(C)=C(C(=O)OC)C1c1cccc(Cl)c1Cl (configuration not stated) (library stock concentration (final ~1000-fold dilution): 10 mM),IRF Lucia reporter activity,RAW-Dual [2]; [4],1.31
same,IRF Lucia reporter activity,RAW-Dual [2]; agonist: LPS (TLR4) 0.1 ug/mL,1.17
COC(=O)C1=C(C)NC(C)=C(C(=O)OC)C1c1ccccc1[N+](=O)[O-],IRF Lucia reporter activity,RAW-Dual [3]; [5],0.406
Cc1cccc(Nc2nc(NC3CCCCC3N)ncc2C(N)=O)c1.Cl.Cl (configuration not stated) (library stock concentration (final ~1000-fold dilution): 10 mM),IRF Lucia reporter activity,RAW-Dual [1]; [4],0.0182
same,IRF Lucia reporter activity,RAW-Dual [1]; agonist: LPS (TLR4) 0.1 ug/mL,0.0241
CS(=O)(=O)O.Cc1ccc(N(CC2=NCCN2)c2cccc(O)c2)cc1 (library stock concentration (final ~1000-fold dilution): 10 mM),IRF Lucia reporter activity,RAW-Dual [2]; [4],0.803
same,IRF Lucia reporter activity,RAW-Dual [2]; agonist: LPS (TLR4) 0.1 ug/mL,0.89
CS(=O)(=O)O.Cc1ccc(N(CC2=NCCN2)c2cccc(O)c2)cc1,IRF Lucia reporter activity,RAW-Dual [3]; [5],0.907
C[N+](C)(C)NCCC(=O)O (library stock concentration (final ~1000-fold dilution): 10 mM water),IRF Lucia reporter activity,RAW-Dual [2]; [4],1.05
same,IRF Lucia reporter activity,RAW-Dual [2]; agonist: LPS (TLR4) 0.1 ug/mL,0.979
C[N+](C)(C)NCCC(=O)O,IRF Lucia reporter activity,"RAW-Dual [3]; library stock concentration (final ~1000-fold dilution): 10 mM water, cytotoxicity flag (confluency mask): not cytotoxic",1.25
C[C@@H]1O[C@@H](O[C@H]2C(=O)c3c(O)cc(O)cc3O[C@@H]2c2ccc(O)cc2)[C@H](O)[C@H](O)[C@H]1O (library stock concentration (final ~1000-fold dilution): 10 mM),IRF Lucia reporter activity,RAW-Dual [2]; [4],0.228
same,IRF Lucia reporter activity,RAW-Dual [2]; agonist: LPS (TLR4) 0.1 ug/mL,1.17
COc1nc2ccc(Br)cc2cc1C(c1ccccc1)C(O)(CCN(C)C)c1cccc2ccccc12.O=C(O)/C=C/C(=O)O (configuration not stated) (library stock concentration (final ~1000-fold dilution): 10 mM),IRF Lucia reporter activity,RAW-Dual [2]; [4],0.888
same,IRF Lucia reporter activity,RAW-Dual [2]; agonist: LPS (TLR4) 0.1 ug/mL,0.812
COc1nc2ccc(Br)cc2cc1C(c1ccccc1)C(O)(CCN(C)C)c1cccc2ccccc12.O=C(O)/C=C/C(=O)O (configuration not stated),IRF Lucia reporter activity,RAW-Dual [3]; [5],0.751
Cc1cc(Nc2ccc(NC(=O)c3ccc(Nc4ccnc5ccccc45)cc3)cc2)nc(N)n1 (library stock concentration (final ~1000-fold dilution): 10 mM),IRF Lucia reporter activity,RAW-Dual [2]; [4],1.65
same,IRF Lucia reporter activity,RAW-Dual [2]; agonist: LPS (TLR4) 0.1 ug/mL,2.84
CC(=O)Nc1ccc(C(=O)Nc2ccccc2N)cc1 (library stock concentration (final ~1000-fold dilution): 10 mM),IRF Lucia reporter activity,RAW-Dual [2]; [4],0.557
same,IRF Lucia reporter activity,RAW-Dual [2]; agonist: LPS (TLR4) 0.1 ug/mL,0.424
Cc1cc(Nc2ccc(NC(=O)c3ccc(Nc4ccnc5ccccc45)cc3)cc2)nc(N)n1,IRF Lucia reporter activity,RAW-Dual [3]; [5],3.15
CNCc1ccc(C)c(NC(=O)c2ccc(Nc3nc(-c4ccccc4)c4ccccc4n3)cc2)c1,IRF Lucia reporter activity,RAW-Dual [3]; [5],1.01
CNCc1ccc(C)c(NC(=O)c2ccc(Nc3nc(-c4ccccc4)c4ccccc4n3)cc2)c1 (library stock concentration (final ~1000-fold dilution): 10 mM),IRF Lucia reporter activity,RAW-Dual [2]; [4],0.995
same,IRF Lucia reporter activity,RAW-Dual [2]; agonist: LPS (TLR4) 0.1 ug/mL,1.04
CC(=O)Nc1ccc(C(=O)Nc2ccccc2N)cc1,IRF Lucia reporter activity,RAW-Dual [3]; [5],0.418
CCN(CC)CCCC(C)Nc1c2ccc(Cl)cc2nc2ccc(OC)cc12.Cl.Cl (configuration not stated),IRF Lucia reporter activity,"RAW-Dual [3]; library stock concentration (final ~1000-fold dilution): 10 mM, cytotoxicity flag (confluency mask): cytotoxic (confluency <70% of control)",0.84
CCN(CC)CCCC(C)Nc1c2ccc(Cl)cc2nc2ccc(OC)cc12.Cl.Cl (configuration not stated) (library stock concentration (final ~1000-fold dilution): 10 mM),IRF Lucia reporter activity,RAW-Dual [1]; [4],0.643
same,IRF Lucia reporter activity,RAW-Dual [1]; agonist: LPS (TLR4) 0.1 ug/mL,0.0599
C/C(O)=C(\C#N)C(=O)Nc1ccc(C(F)(F)F)cc1,IRF Lucia reporter activity,RAW-Dual [3]; [5],1.97
Cc1oncc1C(=O)Nc1ccc(C(F)(F)F)cc1,IRF Lucia reporter activity,RAW-Dual [3]; [5],1.62
CC(=O)Oc1cc(C(F)(F)F)ccc1C(=O)O (library stock concentration (final ~1000-fold dilution): 10 mM),IRF Lucia reporter activity,RAW-Dual [2]; [4],1.03
same,IRF Lucia reporter activity,RAW-Dual [2]; agonist: LPS (TLR4) 0.1 ug/mL,0.337
C/C(O)=C(\C#N)C(=O)Nc1ccc(C(F)(F)F)cc1 (library stock concentration (final ~1000-fold dilution): 10 mM),IRF Lucia reporter activity,RAW-Dual [2]; [4],1.69
same,IRF Lucia reporter activity,RAW-Dual [2]; agonist: LPS (TLR4) 0.1 ug/mL,3.04
CC(=O)Oc1cc(C(F)(F)F)ccc1C(=O)O,IRF Lucia reporter activity,RAW-Dual [3]; [5],1.04
Cc1oncc1C(=O)Nc1ccc(C(F)(F)F)cc1 (library stock concentration (final ~1000-fold dilution): 10 mM),IRF Lucia reporter activity,RAW-Dual [2]; [4],1.08
same,IRF Lucia reporter activity,RAW-Dual [2]; agonist: LPS (TLR4) 0.1 ug/mL,1.39
CC1CCC2C(C)C(OC(=O)CCC(=O)O)OC3OC4(C)CCC1C32OO4 (configuration not stated),IRF Lucia reporter activity,RAW-Dual [3]; [5],0.737
CC1CCC2C(C)C(OC(=O)CCC(=O)O)OC3OC4(C)CCC1C32OO4 (configuration not stated) (library stock concentration (final ~1000-fold dilution): 10 mM),IRF Lucia reporter activity,RAW-Dual [2]; [4],0.638
same,IRF Lucia reporter activity,RAW-Dual [2]; agonist: LPS (TLR4) 0.1 ug/mL,0.706
